Assay results taken from PubChem BioAssay (NCI).
Compounds without any hit were thinned out: in the full panel of roughly 83,000, 20% have a hit.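 Note: values are percent growth. 100 is the growth of untreated cells, values between 100 and 0 indicate rising inhibition; between -100 and 0 indicates cell death.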 Unmarked numbers belong to inactive results. Active and inactive are the calls of the source. The calls were made as follows: active = growth percent below 10; inactive = the rest.

What was measured:
Experiment in all cases: NCI-60 one-dose screen, 48 h (100 = growth as untreated, 0 = no growth, -100 = all killed)
Settings in all cases: 10 µM unless noted
[1] = system: SK-MEL-2 melanoma
[2] = system: EKVX NSCLC
[3] = system: SN12C renal
[4] = system: UO-31 renal
[5] = system: TK-10 renal
[6] = system: ACHN renal
[7] = system: CAKI-1 renal
[8] = system: A498 renal
[9] = system: CCRF-CEM leukemia
[10] = system: MOLT-4 leukemia

`CC1OC(n2c3ccccc3c3c4c(c5c6ccccc6[nH]c5c32)C(=O)N(CCN2CCCC2)C4=O)CC(O)C1O` (stereo not given) gave a growth [1] of 86.5%, a growth [2] of 57% and a growth [3] of 42%. The growth [4] was 44.5%, the growth [5] was 68.9% and the growth [6] was 16.6%. The growth [7] was 20.1%, the growth [8] was 55.5% and the growth [9] was 27.2%. It also gave a growth [10] of 11.3%.

In the case of `COC1=CC(c2ccc[nH]2)=N/C1=C\c1[nH]c(C)c(CC(=O)OCc2ccccc2)c1CCC(=O)OCc1ccccc1`, the growth [1] is reported as -61.3% (active), the growth [2] is reported as 4% (active) and the growth [3] is reported as -15.6% (active). For the same compound, the growth [4] was -89.3% (active), the growth [5] was -21.5% (active) and the growth [6] was -30.6% (active). For the same compound, the growth [7] was -15.9% (active), the growth [8] was -54.1% (active) and the growth [9] was -0.154% (active). For the same compound, the growth [10] was -10.6% (active).

Compound `COC(=O)c1c(C)c2n(c1C)C(=O)C(c1ccccc1)=C2` has a growth [1] of 77.7%, a growth [2] of 10.2% and a growth [3] of 78.7%. It also gave a growth [4] of 57.9%, a growth [5] of 143% and a growth [6] of 74%. For the same compound, the growth [7] was 33.1%, the growth [8] was 84.2% and the growth [9] was 92.8%. The growth [10] was 66.8%.

`CSc1nc2ccccc2cc1/C=[N+](\[O-])c1ccccc1` gave a growth [1] of 95.5%, a growth [2] of 79.5% and a growth [3] of 45.2%. It also gave a growth [4] of 42.8%, a growth [5] of 98% and a growth [6] of 80%. The growth [7] was 80.8%, the growth [8] was 102% and the growth [9] was 10.5%. The growth [10] was 22%.

`Nc1n[nH]c2ccc([C@H]3[C@@H]4C5CCC(C5)[C@@H]4c4c(ccc5[nH]ncc45)N3S(=O)(=O)C3CC3)cc12` (stereo not given in full) gave a growth [1] of 53.2%, a growth [2] of 29.8% and a growth [3] of 29.1%. The growth [4] was 43%, the growth [5] was 61.7% and the growth [6] was 18.5%. For the same compound, the growth [7] was 26.2%, the growth [8] was -29.2% (active) and the growth [9] was 16.2%. The growth [10] was 19%.

In the case of `COc1ccc(-c2ccc(-c3ccc(C(=N)N)cc3)s2)cc1Cl`, the growth [1] is reported as 101%, the growth [2] is reported as 68.3% and the growth [3] is reported as -69.1% (active). For the same compound, the growth [4] was -47.6% (active), the growth [5] was 111% and the growth [6] was -98.7% (active). The growth [7] was -88.2% (active), the growth [8] was 90.3% and the growth [9] was -41.3% (active). For the same compound, the growth [10] was -50.1% (active).

With `C#CCOc1cccc(Nc2ncnc3ccc(NC(=O)C=C)cc23)c1` the growth [1] was 55%, the growth [2] was 32% and the growth [3] was 29.7%. For the same compound, the growth [4] was 9.91% (active), the growth [5] was -8.81% (active) and the growth [6] was 14.9%. It also gave a growth [7] of 10.2%, a growth [8] of 33.5% and a growth [9] of 25.1%. The growth [10] was 59.8%.

`CC/C(=C(/c1ccc(Cl)cc1)c1ccc(OCCN(C)C)cc1)c1ccc(Cl)cc1` showed a growth [1] of 80.9%, a growth [2] of 73.7% and a growth [3] of 81.3%. For the same compound, the growth [4] was 64.3%, the growth [5] was 77.8% and the growth [6] was 83.9%. For the same compound, the growth [7] was 60.4%, the growth [8] was 59% and the growth [9] was 62.5%. It also gave a growth [10] of 58.2%.

`NC(N)=NCCCCCNc1noc(Cc2c[nH]c3cc(Br)ccc23)n1` gave a growth [1] of 87.7%, a growth [2] of 69.6% and a growth [3] of 44.7%. The growth [4] was 80.2%, the growth [5] was 75.4% and the growth [6] was 92.6%. The growth [7] was 82.4%, the growth [8] was 94% and the growth [9] was 97.8%. It also gave a growth [10] of 60.2%.

`CNc1nnc2n(-c3ccccc3)c(=O)c3cnn(-c4ccccc4)c3n12` was tested, and the growth [1] was 82%, the growth [2] was 90.4% and the growth [3] was 104%. It also gave a growth [4] of 81.3%, a growth [5] of 79.9% and a growth [6] of 88.8%. The growth [7] was 81%, the growth [8] was 71.7% and the growth [9] was 85.8%. The growth [10] was 72.2%.

`COc1cc2c(c(OC)c1OC)CCC(c1cccc(NC(=O)c3ccc(Br)cc3)c1)O2` (stereo not given) showed a growth [1] of 87.4%, a growth [2] of 77.2% and a growth [3] of 85.7%. The growth [4] was 66.6%, the growth [5] was 89.9% and the growth [6] was 91.2%. It also gave a growth [7] of 90.3%, a growth [8] of 69.3% and a growth [9] of 67%. The growth [10] was 41.1%.

`COc1ccc(C(=O)N2c3ccccc3Sc3ccccc32)c(OC)c1` showed a growth [1] of 38.3%, a growth [2] of 34% and a growth [3] of 51.6%. It also gave a growth [4] of 48.3%, a growth [5] of 55.8% and a growth [6] of 43.5%. For the same compound, the growth [7] was 36.8%, the growth [8] was 5.16% (active) and the growth [9] was 16.5%. The growth [10] was 12%.

For `c1ccc2cc(C[n+]3ccn(CCCCCCCCCCn4cc[n+](Cc5ccc6ccccc6c5)c4)c3)ccc2c1`, the growth [1] was -39.4% (active), the growth [2] was 13.7% and the growth [3] was 4.24% (active). For the same compound, the growth [4] was 77.5%, the growth [5] was 15.1% and the growth [6] was 52.2%. The growth [7] was 74.7%, the growth [8] was 9.69% (active) and the growth [9] was -4.14% (active). The growth [10] was -43.6% (active).

Work on `Oc1c(Br)cc(Br)c2ccc(Cn3cc(-c4ccccc4C(F)(F)F)nn3)nc12` yielded a growth [1] of 101%, a growth [2] of 95.5% and a growth [3] of 96.9%. The growth [4] was 78.7%, the growth [5] was 134% and the growth [6] was 61.8%. The growth [7] was 55%, the growth [8] was 106% and the growth [9] was 28.7%. For the same compound, the growth [10] was 6.89% (active).

For `O=C(O)c1cn(C2CC2)c2cc(N3CCN(Cc4ccc5ccccc5c4O)CC3)c(F)cc2c1=O`, the growth [1] was 76.3%, the growth [2] was 66.7% and the growth [3] was 32.5%. The growth [4] was 42.2%, the growth [5] was 67.7% and the growth [6] was 59%. The growth [7] was 15.2%, the growth [8] was -7.61% (active) and the growth [9] was 68.2%. It also gave a growth [10] of 39%.

With `O=C(/C=C/c1cccc(Cl)c1)c1cccc(OCCCOc2cccc(C(=O)/C=C/c3cccc(Cl)c3)c2)c1` the growth [1] was 116%, the growth [2] was 99% and the growth [3] was 96.4%. For the same compound, the growth [4] was 66.8%, the growth [5] was 125% and the growth [6] was 97.3%. The growth [7] was 70.4%, the growth [8] was 102% and the growth [9] was 98.1%. It also gave a growth [10] of 96.9%.

In the case of `CCOC(=O)c1cc2c(n1Cc1cc(OC)c(OC)c(OC)c1)-c1nc(N)sc1CCC2`, the growth [1] is reported as 32.6%, the growth [2] is reported as 65.6% and the growth [3] is reported as 88.5%. For the same compound, the growth [4] was 57%, the growth [5] was 74.4% and the growth [6] was 77.2%. For the same compound, the growth [7] was 55.9%, the growth [8] was 7.34% (active) and the growth [9] was 41.1%. It also gave a growth [10] of 66.7%.

For `COC(=O)c1c(C)nc(C)c2c1C(=O)C(Br)=C(NCc1ccccc1)C2=O`, the growth [1] was 27.2%, the growth [2] was 17% and the growth [3] was 8.24% (active). For the same compound, the growth [4] was 46.1%, the growth [5] was 86.6% and the growth [6] was 36.9%. It also gave a growth [7] of 51.8%, a growth [8] of 88.6% and a growth [9] of 25.5%. It also gave a growth [10] of 13.6%.

Compound `O=C1/C(=C/c2cn(-c3ccccc3)nc2-c2ccccc2)SC(=S)N1C1CCCCC1` has a growth [1] of 108%, a growth [2] of 97.4% and a growth [3] of 92.9%. It also gave a growth [4] of 94.2%, a growth [5] of 117% and a growth [6] of 102%. For the same compound, the growth [7] was 85.2%, the growth [8] was 66.9% and the growth [9] was 107%. For the same compound, the growth [10] was 108%.

For `O=C(NCCNc1nccc(Nc2ccc(S(=O)(=O)Nc3ccccn3)cc2)n1)c1cccc([N+](=O)[O-])c1`, the growth [1] was 101%, the growth [2] was 98.6% and the growth [3] was 99.9%. It also gave a growth [4] of 82.5%, a growth [5] of 100% and a growth [6] of 102%. It also gave a growth [7] of 93.6%, a growth [8] of 83.6% and a growth [9] of 101%. For the same compound, the growth [10] was 93.8%.

`CCC(=C(c1ccc(OCCN2CCCCC2)cc1)c1ccc(OCCN2CCCCC2)cc1)c1ccc(Cl)cc1` was tested, and the growth [1] was -76.1% (active), the growth [2] was -82.1% (active) and the growth [3] was -94.9% (active). The growth [4] was -94.5% (active), the growth [5] was -84.7% (active) and the growth [6] was -99.7% (active). The growth [7] was -95.6% (active), the growth [8] was -81.4% (active) and the growth [9] was -74.4% (active). The growth [10] was -68.2% (active).

`O=C1/C(=C/c2ccccc2Br)COc2ccc(O)cc21` was tested, and the growth [1] was 107%, the growth [2] was 96.6% and the growth [3] was 49.5%. The growth [4] was 58.8%, the growth [5] was 105% and the growth [6] was 74.6%. The growth [7] was 72.5%, the growth [8] was 113% and the growth [9] was 3.07% (active). It also gave a growth [10] of 27.2%.

Work on `CC1CN(S(=O)(=O)c2oc(-c3ccc(Cl)cc3)nc2C#N)CC(C)O1` (stereo not given) yielded a growth [1] of 75.5%, a growth [2] of 101% and a growth [3] of 85.5%. For the same compound, the growth [4] was 90.4%, the growth [5] was -54% (active) and the growth [6] was 28.1%. For the same compound, the growth [7] was 91.2%, the growth [8] was 78.7% and the growth [9] was -2.97% (active). For the same compound, the growth [10] was -10.6% (active).

For `Cc1cn(-c2cc(NC(=O)c3cncc(C#Cc4cnc(N)c5ncccc45)c3)cc(C(F)(F)F)c2)cn1`, the growth [1] was 6.39% (active), the growth [2] was 85.1% and the growth [3] was 58.3%. It also gave a growth [4] of 25.4%, a growth [5] of 90.3% and a growth [6] of 73.4%. It also gave a growth [7] of 92%, a growth [8] of 60.7% and a growth [9] of 32.5%. The growth [10] was 34.7%.

In the case of `O=S(=O)(Nc1cc(F)cc(Cl)c1)c1ccc(-c2cnc(C3CC3)o2)cc1`, the growth [1] is reported as 52.8%, the growth [2] is reported as 38% and the growth [3] is reported as 45.8%. For the same compound, the growth [4] was 39.3%, the growth [5] was 47.7% and the growth [6] was 34.4%. For the same compound, the growth [7] was 31.3%, the growth [8] was -6.52% (active) and the growth [9] was 23.6%. For the same compound, the growth [10] was 31.9%.

With `COC(=O)[C@]1(C)CCC[C@]2(C)[C@H]3C[C@H]4C(C(C)C)=C[C@]3(CC[C@H]21)[C@@H]1C(=O)CC[C@H](OCCC#N)[C@@H]14` the growth [1] was 86.6%, the growth [2] was 57.1% and the growth [3] was 93.5%. For the same compound, the growth [4] was 71.1%, the growth [5] was 94.8% and the growth [6] was 87.5%. For the same compound, the growth [7] was 68%, the growth [8] was 105% and the growth [9] was 81.5%. The growth [10] was 48.6%.
